Records with an inconclusive call do not appear. A call without a number means that no potency is given here. Active and inactive are the calls of the source. Calls follow the shape of the dose curve; as a rule, active = well fitted inhibition curve with a large enough effect; inconclusive = small, poorly fitted or top-dose-only effect; inactive = flat fitted curve, though single readings scatter.
system: MKL-1; assay: qHTS assay to identify novel small-molecules to repurpose for Merkel cell carcinoma treatment (AID 1296009); settings: MCC and control cell lines, CellTiter-Glo viability, 72 h; series mostly up to 46 µM; also: nearly all actives have a fitted effect of over 60% in size
In short: (§1)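 After compound transfer in DMSO, plates were kept 72 hr at 37 degree celsius. Luminescent ATP signal from CellTiter-Glo served as viability measure, normalized against DMSO and no-cell controls.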
Potency is read from the fitted curve at half-maximal effect.

Compound	Potency	activity change, negative = cytotoxicity
C[C@@H](C1=C(CCN(C)C)Cc2ccccc21)c1ccccn1	inactive	
O=C1OC2(c3ccccc31)c1cc(I)c(O)c(I)c1Oc1c2cc(I)c(O)c1I	inactive	
CCOCCn1c(C2CCN(CCc3ccc(C(C)(C)C(=O)O)cc3)CC2)nc2ccccc21	inactive	
O=C(Oc1ccccc1)c1cccc(C(=O)Oc2ccccc2)c1	inactive	
CCc1cc2cc(OC)c(OC)cc2c(Cc2ccccc2)n1	inactive	
CCOc1ncc(F)c(=O)[nH]1	inactive	
COCCOCC(OC)OC	inactive	
O=C(O)c1ccc(OCCN2CCCCC2)cc1	inactive	
Oc1ccccc1	inactive	
O=C(OCCN1CCOCC1)c1cccnc1Nc1cccc(C(F)(F)F)c1	inactive	
O=C(O)c1ccccc1Nc1cc(Cl)ccc1C(=O)O	inactive	
COc1ccc2cc(C=O)ccc2c1	inactive	
COc1ccc2c(c1)c(CC(=O)OC/C=C(\C)CC/C=C(\C)CCC=C(C)C)c(C)n2C(=O)c1ccc(Cl)cc1	inactive	
O=C(O)[C@@H](O)[C@H](O)[C@H](O)[C@@H](O)C(=O)O	inactive	
CNC(=O)c1c(I)c(NC(C)=O)c(I)c(C(=O)O)c1I	inactive	
NCC[C@H](O)C(=O)N[C@@H]1C[C@H](N)[C@@H](O[C@H]2O[C@H](CN)[C@@H](O)[C@H](O)[C@@H]2O)[C@H](O)[C@@H]1O[C@H]1O[C@H](CO)[C@@H](O)[C@H](N)[C@@H]1O		9.09% [at 0.597 µM] (inactive)
O=C1Cc2cc(Cl)ccc2N1	inactive	
CN(C)CCOC1=Cc2ccccc2Sc2ccc(Cl)cc21	inactive	
CCCCC(CC)CNC(=O)CC(C)OC(=O)CCC(=O)O (centres undefined)	inactive	
C[C@@H]1CCC[C@H](C)N1CCCC(O)(c1ccccc1)c1ccccn1 (some centres undefined)	inactive	

Compound	Potency	activity change, negative = cytotoxicity
O=C1CCCc2c(O)cccc21	inactive	
C=CCOc1cc(Cl)ccc1C(=O)NCCN(CC)CC	inactive	
Cc1onc(-c2ccccc2)c1C(=O)Cl	inactive	
CCCCCCOC(=O)NC(=N)c1ccc(NCc2nc3cc(C(=O)N(CCC(=O)OCC)c4ccccn4)ccc3n2C)cc1	8.41 µM (active)	
CCN1CCN(C(=O)N[C@@H](C(=O)N[C@@H]2C(=O)N3[C@@H]2SC(C)(C)[C@H]3C(=O)O)c2ccccc2)C(=O)C1=O	inactive	
Nc1nc2ccccc2n1Cc1ccc(F)cc1	inactive	
Oc1ccc(CCNCCCCCCNCCc2ccccc2)cc1O	2.11 µM (active)	
CCOC(=O)c1cc(=O)c2c(OCC(COc3cccc4oc(C(=O)OCC)cc(=O)c34)OC(=O)[C@@H](N)CCCCN)cccc2o1	inactive	
CC(C)C(=O)Nc1cccc(C(F)(F)F)c1	inactive	
C=C(C)C(=O)OCC(O)CO (centres undefined)	inactive	
CCCCN(CCN(CCCC)C(=O)N1CCOCC1)C(=O)N1CCOCC1	inactive	
CC(Oc1c(Cl)cccc1Cl)C1=NCCN1 (centres undefined)	inactive	
CC(C)(C)CC(=O)OCC(=O)[C@@]1(O)CC[C@H]2[C@@H]3CCC4=CC(=O)C=C[C@]4(C)[C@H]3[C@@H](O)C[C@@]21C	inactive	
Cc1ccc(/C=N/n2c(-c3ccccc3)csc2=S)cc1	inactive	
CO[C@@H]1[C@@H](O[C@@H]2O[C@H](C)[C@@H](O[C@H]3C[C@@](C)(O)[C@@H](O)[C@H](C)O3)[C@H](N(C)C)[C@H]2O)[C@@H](CC=O)C[C@@H](C)[C@@H](O[C@@H]2CC[C@H](N(C)C)[C@@H](C)O2)/C=C/C=C/C[C@@H](C)OC(=O)C[C@H]1OC(C)=O	inactive	
N#CSCC(=O)O	inactive	
Cc1ccc(CCn2c3c(c4cc(Cl)ccc42)CN(C)CC3)cn1	inactive	
CO/N=C(/C(=O)N[C@@H]1C(=O)N2C(C(=O)OCOC(=O)C(C)(C)C)=C(C)CS[C@H]12)c1csc(N)n1	inactive	
CC(C)Cc1ccc(C(C)C(=O)OCc2ccccn2)cc1 (centres undefined)	inactive	

system: MKL-2; assay: as above; settings: MCC and control cell lines, CellTiter-Glo viability, 72 h; series mostly up to 46 µM
In short: as §1

Compound	Potency	activity change, negative = cytotoxicity
C[C@@H](C1=C(CCN(C)C)Cc2ccccc21)c1ccccn1	inactive	
CCOCCn1c(C2CCN(CCc3ccc(C(C)(C)C(=O)O)cc3)CC2)nc2ccccc21	inactive	
O=C(Oc1ccccc1)c1cccc(C(=O)Oc2ccccc2)c1	inactive	
CCOc1ncc(F)c(=O)[nH]1	inactive	
COCCOCC(OC)OC	inactive	
O=C(O)c1ccc(OCCN2CCCCC2)cc1	inactive	
Oc1ccccc1	inactive	
O=C(OCCN1CCOCC1)c1cccnc1Nc1cccc(C(F)(F)F)c1	inactive	
COc1ccc2cc(C=O)ccc2c1	inactive	
O=C(O)[C@@H](O)[C@H](O)[C@H](O)[C@@H](O)C(=O)O	inactive	
CNC(=O)c1c(I)c(NC(C)=O)c(I)c(C(=O)O)c1I	inactive	
NCC[C@H](O)C(=O)N[C@@H]1C[C@H](N)[C@@H](O[C@H]2O[C@H](CN)[C@@H](O)[C@H](O)[C@@H]2O)[C@H](O)[C@@H]1O[C@H]1O[C@H](CO)[C@@H](O)[C@H](N)[C@@H]1O		22.5% [at 0.597 µM] (inactive)
CCCCC(CC)CNC(=O)CC(C)OC(=O)CCC(=O)O (centres undefined)	inactive	
C[C@@H]1CCC[C@H](C)N1CCCC(O)(c1ccccc1)c1ccccn1 (some centres undefined)	inactive	
O=C1CCCc2c(O)cccc21	inactive	
C=CCOc1cc(Cl)ccc1C(=O)NCCN(CC)CC	inactive	
Cc1onc(-c2ccccc2)c1C(=O)Cl	inactive	
CCCCCCOC(=O)NC(=N)c1ccc(NCc2nc3cc(C(=O)N(CCC(=O)OCC)c4ccccn4)ccc3n2C)cc1	15 µM (active)	
CCN1CCN(C(=O)N[C@@H](C(=O)N[C@@H]2C(=O)N3[C@@H]2SC(C)(C)[C@H]3C(=O)O)c2ccccc2)C(=O)C1=O	inactive	
Oc1ccc(CCNCCCCCCNCCc2ccccc2)cc1O	0.596 µM (active)	
CC(C)C(=O)Nc1cccc(C(F)(F)F)c1	inactive	
C=C(C)C(=O)OCC(O)CO (centres undefined)	inactive	
CC(Oc1c(Cl)cccc1Cl)C1=NCCN1 (centres undefined)	inactive	
CC(=O)OC/C=C(C)/C=C/C=C(C)/C=C/C1=C(C)CCCC1(C)C	3.76 µM (active)	
CO[C@@H]1[C@@H](O[C@@H]2O[C@H](C)[C@@H](O[C@H]3C[C@@](C)(O)[C@@H](O)[C@H](C)O3)[C@H](N(C)C)[C@H]2O)[C@@H](CC=O)C[C@@H](C)[C@@H](O[C@@H]2CC[C@H](N(C)C)[C@@H](C)O2)/C=C/C=C/C[C@@H](C)OC(=O)C[C@H]1OC(C)=O	inactive	
